# Screening data deposited in PubChem by several laboratories.
# Rows were chosen to be rich in hits. Some 32% of all compounds tested hit in one or more screens of this group.
# PostGolgi ctrl – growth of the yeast control strain, post-Golgi counter-screen; efflux-deficient yeast background strain, growth absorbance A615, 16 h; inhibition, % at 10 µM; 5% of 98,000 active; AID 738
# PostGolgi yeast – growth inhibition of a yeast mutant, post-Golgi transport screen | post-Golgi transport phenotypic cell assay | inhibition, % at 10 µM | 0.9% of 98,000 active;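 also: yeast cells grown in 1536-well plates; yeast grown about 18 h at 30C before absorbance read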
# CYP2C19 act – activators of human cytochrome P450 2C19. recombinant CYP2C19, luciferin-H EGE luminescence; active compounds read high; 0 = fully inhibited enzyme, 1 = untreated enzyme. activation factor at 5 µM. 96,000 tested, under 10 active. AID 1025;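 active = activation factor of at least 2 at 5 µM in the primary screen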;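 also: 0 = wells with 2.5 mM tranylcypromine and 1 = vehicle-only wells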
# Target sequence (P33261 whole entry, looked up): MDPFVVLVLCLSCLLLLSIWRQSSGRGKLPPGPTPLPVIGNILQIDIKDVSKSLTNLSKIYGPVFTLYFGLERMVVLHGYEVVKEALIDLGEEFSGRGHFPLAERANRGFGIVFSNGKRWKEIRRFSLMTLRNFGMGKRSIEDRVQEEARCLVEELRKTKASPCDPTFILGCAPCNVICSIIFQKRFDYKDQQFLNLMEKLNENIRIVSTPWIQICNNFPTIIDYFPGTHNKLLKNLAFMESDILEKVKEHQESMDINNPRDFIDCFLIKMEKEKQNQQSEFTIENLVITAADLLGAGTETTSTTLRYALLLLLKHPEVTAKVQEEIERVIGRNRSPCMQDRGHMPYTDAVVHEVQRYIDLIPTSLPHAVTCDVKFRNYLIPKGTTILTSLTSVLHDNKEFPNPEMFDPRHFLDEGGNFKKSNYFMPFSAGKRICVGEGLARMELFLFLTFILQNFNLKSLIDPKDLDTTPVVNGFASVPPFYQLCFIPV
# CYP2C19 inhib – human CYP2C19 inhibition; inhibition, % at 5 µM; CYP2C19 Supersomes, luciferin-H EGE luminescence, 30 min; AID 778; P33261; 21% of 96,000 active;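 active = CYP2C19 inhibition above a set limit at 5 µM in the primary screen, cut at about 50% in these data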;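 also: plate controls were negative control wells for no effect and 2.5 mM tranylcypromine positive control for full effect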
# CYP2C9 act – activators of human CYP2C9 | recombinant CYP2C9, luciferin-H conversion, luminescence; active compounds read high; factor 1 = untreated enzyme, 0 = blocked | activation factor at 5 µM | 1.4% of 96,000 active;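 active = activation factor of 2 or more for CYP2C9 at a 5 µM dose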;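 also: 0 = sulfaphenazole-blocked wells and 1 = vehicle-only wells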
# CYP2C9 inh – inhibitors of human CYP2C9; P11712; CYP2C9 Supersomes, luciferin-H conversion, luminescence; inhibition, % at 5 µM; 20% of 96,000 active; AID 777;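 active = blocking of liver enzyme CYP2C9 beyond about 50% at 5 µM, limit read from the data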
# Active calls of the source: *; . = no result given. Rule as the data show it, unless noted: active = inhibition above about 30%; inactive = the rest.
SMILES,PostGolgi ctrl,PostGolgi yeast,CYP2C19 act,CYP2C19 inhib,CYP2C9 act,CYP2C9 inh
O=C(CCNS(=O)(=O)c1ccc(Br)s1)NC1CCCC1,-6,-1,0.9,13,2.1*,-108
Cc1cccc(Cc2c(C)nc3c(C(=O)N4CCN(Cc5ccc6c(c5)OCO6)CC4)cnn3c2C)c1,14,12,0.1,93*,0.2,76*
C=CCOC(=O)C1=C(C)NC(C)=C(C(=O)OCC=C)C1/C=C/c1ccccc1,28,-4,.,.,.,.
O=S1(=O)C=CC(N2CCOCC2)C1 (configuration not stated),3,5,1.1,-12,1.2,-20
CCCC(=O)c1c(C)c2ccccc2n1C,-4,8,0.6,35,1.1,-11
COc1ccc(CNC(=O)c2cc(-c3ccc(OC)c(OC)c3)on2)cc1,13,9,1.1,-6,1.2,-18
CCc1nc(Nc2ccncc2)c2oc3ccccc3c2n1,2,6,1,2,1,0
O=C(/C=C/c1ccco1)NC(=S)Nc1ccc(Cl)cn1,13,-4,0.9,15,0.7,26
Nc1ccc(C(O)(C(F)(F)F)C(F)(F)F)cc1,7,-2,1,-4,0.9,7
CN(CC(=O)NCc1ccccn1)S(=O)(=O)c1ccccc1,0,-7,0.8,20,0.9,13
CN1C(=O)/C(=C\c2ccccc2)Sc2ccc(C(=O)N3CCN(c4ccccn4)CC3)cc21,32*,4,0.3,72*,0.2,77*
COC(=O)c1sc2cc(C(F)(F)F)cnc2c1-c1cccnc1,-3,5,0.6,38,0.5,52*
CCOC(=O)Cn1c(CN2CCOCC2)nc2c1c(=O)n(C)c(=O)n2C,-7,1,1.2,-16,1.2,-17
NC(=O)c1ccsc1NC(=O)COC(=O)Cc1cccc2ccccc12,8,1,0,97*,1.6,-58
O=C(Nc1ccc(NC(=O)c2ccco2)cc1)c1cnccn1,-5,-1,0.7,27,1.1,-10
N#C/C(=C\c1cc([N+](=O)[O-])c(N2CCOCC2)cc1N1CCOCC1)c1nc2ccccc2[nH]1,14,12,0.1,91*,0,97*
CCc1cc2cc(C)c(C)cc2nc1SCC(=O)NNC(=O)c1ccco1,2,1,0.9,9,0.9,8
CS(=O)(=O)N1CCC(C(=O)NCCc2ccccc2)CC1,2,-1,0.9,9,1,0
O=C(NCCCN1CCCC1=O)c1ccccc1NS(=O)(=O)c1ccc(F)cc1,14,-1,0.6,43,0.7,29
CCC(C(=O)NC(C)(C)C)N(C(=O)Cn1nnc(-c2cccs2)n1)c1cnc2ccccc2c1 (configuration not stated),-1,-2,0.8,18,0.4,65*
CCCCn1c(C)nc2c(=O)n(C)c(=O)[nH]c21,-1,-11,1.1,-6,1,-2
O=S1(=O)CCN=C2SC3=C(CCCC3)N21,-4,15,0.6,45,1,0
COc1ccc2[nH]cc(C(=O)CN3CCC(C)CC3)c2c1,-1,6,0.6,40,0.8,19
Clc1ccc(-c2nnc3sc(-c4ccc(Br)o4)nn23)cc1,5,-5,0.7,33,0.8,15
CC12C=CC3(CN(Cc4ccccc4)C(=O)C3C1C(=O)NCc1ccco1)O2 (configuration not stated),-7,1,1,-2,1,2
SMILES,PostGolgi ctrl,PostGolgi yeast,CYP2C19 act,CYP2C19 inhib,CYP2C9 act,CYP2C9 inh
Cc1c(C(=O)NCc2cccnc2)oc2ccc(S(=O)(=O)N3CCCC(C)C3)cc12 (configuration not stated),33*,6,0.8,17,0.5,49
CC(C)Sc1nnc([C@H](C)NC(=O)OC(C)(C)C)o1,29,-2,0.4,57*,0.8,24
COc1ccc(COC(=O)c2ccc(N3CCCC3=O)cc2)cc1F,6,12,0.5,45,0.4,61*
Cc1onc(-c2c(F)cccc2Cl)c1C(=O)Nc1sc2c(c1C(N)=O)CCC2,33*,-13,0.8,21,0.3,74*
CC1CCCCN1CCNC(=O)c1ccc2c(=O)n(CCc3ccccc3)c(=O)[nH]c2c1 (configuration not stated),-3,4,0.8,21,1,1
O=C(COc1ccccc1)Nc1ccccc1N1CCN(c2ccccc2)CC1,1,-3,0.8,21,0.4,56*
COc1ccc(Br)c(C(=O)Nn2c(C)nc3ccccc3c2=O)c1,6,3,1.1,-11,0.5,54*
CCn1c(=O)n(CC)c2cc(S(=O)(=O)Nc3ccccc3C)c(C)cc21,28,-8,0.3,72*,0.2,76*
CCc1nc(SCc2cccnc2)c2c(=O)n(C)c(=O)n(C)c2n1,12,1,0.1,94*,0.6,42
O=C(CSc1nnc(-c2ccccc2)n1-c1ccccc1)N1c2ccccc2Sc2ccccc21,2,-1,1.1,-6,1.1,-5
COc1ccc(S(=O)(=O)N2CCC(C(=O)N3CCc4ccccc4C3)CC2)cc1C,16,16,0.5,50,0.7,32
O=C(CSc1nnc(-c2ccncc2)n1-c1ccc(F)cc1)NC(=O)NCc1ccco1,7,1,.,.,.,.
CCn1c(=O)c(C(=O)Nc2nc3ccccc3[nH]2)c(O)c2ccccc21,98*,104*,1,-1,0.9,6
C=CCC1(O)CC(c2ccco2)NC(c2ccco2)C1CCC (configuration not stated),8,3,1.1,-15,1.1,-8
COc1ccc(NC(=O)CSc2c(C)nn(-c3nnc(C)c(=O)[nH]3)c2C)cc1,13,1,1.1,-12,1,-4
CCc1cc(C)c(O)c(CC)n1,5,-4,0.9,5,0.9,11
CCOP(=O)(c1ccc(N(C)C)cc1)C(O)c1ccc(Cl)cc1 (configuration not stated),6,19,0.2,80*,1.1,-10
COC(=O)/C=C1/S/C(=N/NC(=O)c2ccccc2C)NC1=O,3,4,0.9,6,0.2,78*
COc1ccc(CCC(=O)N2c3ccccc3CC2C)cc1 (configuration not stated),10,-26,0,96*,0.4,57*
CC1(C)CC(=O)C(C=NCCc2ccc(S(N)(=O)=O)cc2)=C(O)C1,3,8,0.9,6,1,2
